Data as given in PubChem BioAssay (NCATS).
Inconclusive results are not listed. Calls of active or inactive are those of the source. Calls come from the whole dose curve; as a rule, active = well fitted curve in the direction sought with a large enough effect; inconclusive = small, poorly fitted or top-dose-only effect, or another doubt; inactive = no such curve, though single readings can be large; an effect the other way counts as inactive or inconclusive.

Legend:
[1] = qHTS for Activators of Parkin Expression: LOPAC Validation Assay (FLuc Reporter) (AID 720573;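 note: 0% = DMSO and 100% = positive control compounds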)
In short: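 A neuronal cell line harbouring FLuc and NLuc reporters behind the Parkin promoter was exposed to compounds for 24 h. Firefly luciferase signal, measured after 10 min with detection reagent, was scaled to DMSO and positive-control wells.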

[2] = target: T1, Hexokinase-4 (Homo sapiens) + Glucokinase regulatory protein (Homo sapiens) (UniProt P35557+Q14397); assay: qHTS assay for inhibitors of recombinant human GCK-GKRP interaction: Diaphorase-coupled assay (AID 743205)
In short: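 Inhibitors of the GCK–GKRP complex relieve GKRP suppression of GCK, detected through a G6PDH–diaphorase cascade reducing resazurin. Human GST-GCK and FLAG-GKRP are used at 10 nM with 5 mM glucose and 0.4 mM ATP.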

[3] = target: T1, Hexokinase-4 (Homo sapiens) + Glucokinase regulatory protein (Homo sapiens); assay: qHTS assay for inhibitors of recombinant human GCK-GKRP interaction: ADP-Glo assay (AID 743206);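 note: plate controls were DMSO plus enzyme for no effect and no enzyme for full effect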
In short: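 GST-GCK and FLAG-GKRP (15 nM each in the dispensed mix, with 2 uM S6P) react with 0.4 mM ATP and 5 mM glucose (final) in Hepes pH 7.6 for 60 min at room temperature. ADP is measured by ADP-Glo luminescence.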

[4] = target: T1, Hexokinase-4 (Homo sapiens) + Glucokinase regulatory protein (Homo sapiens); assay: qHTS assay for inhibitors of recombinant human GCK-GKRP interaction: HTRF assay (AID 743207);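 note: 0% = DMSO with GCK present and -100% = DMSO wells lacking GCK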
In short: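 Steps: dispense GCK–GKRP complex (5 nM each, GST- and FLAG-tagged) with 2 uM S6P; pin in compounds; add XL665/Eu-cryptate-labelled antibodies; incubate 60 min at room temperature; read time-resolved FRET at 665 and 615 nm.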

[5] = qHTS Assay for Identifying Gametocytocidal Compounds (AID 743244);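 note: % is set by controls: 0 for no effect and ±100 for the full control effect; actives lower the fluorescent signal which means gametocytes are killed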; details: P. falciparum 3D7 stage III-V gametocytes, alamarBlue, 72 h; max response: active compounds read low
In short: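 Late gametocytes (III–V), P. falciparum 3D7; 72 h drug, then 24 h alamarBlue; resazurin reduction read by fluorescence.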

[6] = qHTS assay for measurement of the activity of small molecule inhibitors on Zika virus induced Caspase-3 activity in human iPSC derived neural progenitor cells (hNPCs) (AID 1224857); note: % of control where 0% means no effect; nearly all actives have a fitted effect of over 65% in size
In short: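 Caspase-3/7 induction by a 6-hour ZIKV infection was quantified with a luminescent Caspase-Glo 3/7 reagent incubated 30 minutes at room temperature. Compounds were preincubated with hNPCs for 1 hour; inhibition was calculated against uninfected and infected control wells.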

[7] = qHTS assay for measurement of the activity of small molecule inhibitors on Zika virus induced Caspase-3 activity in human astrocytoma cells (AID 1224859);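 note: plate controls were ZIKV-infected untreated cells for no effect and uninfected cells for full effect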
In short: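 In SNB-19 cells plated at 250 cells/well and grown 16-20 h, compounds were applied 1 h before ZIKV (2 FFU/cell). Six hours later caspase-3/7 luminescence was recorded.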

T1 sequence (P35557 whole entry, looked up): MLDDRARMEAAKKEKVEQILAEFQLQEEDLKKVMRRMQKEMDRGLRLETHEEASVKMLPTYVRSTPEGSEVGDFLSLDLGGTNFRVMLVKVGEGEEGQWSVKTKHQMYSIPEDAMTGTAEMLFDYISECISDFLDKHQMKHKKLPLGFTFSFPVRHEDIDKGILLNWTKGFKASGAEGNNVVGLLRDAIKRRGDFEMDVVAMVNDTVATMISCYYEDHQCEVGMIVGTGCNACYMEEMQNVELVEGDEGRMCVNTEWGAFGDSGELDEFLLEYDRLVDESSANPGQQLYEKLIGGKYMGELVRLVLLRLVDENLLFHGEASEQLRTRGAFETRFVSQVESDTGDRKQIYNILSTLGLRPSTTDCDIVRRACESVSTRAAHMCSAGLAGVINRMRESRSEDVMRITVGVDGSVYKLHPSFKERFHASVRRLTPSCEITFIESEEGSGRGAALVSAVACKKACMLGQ
T1 sequence (Q14397 whole entry, looked up): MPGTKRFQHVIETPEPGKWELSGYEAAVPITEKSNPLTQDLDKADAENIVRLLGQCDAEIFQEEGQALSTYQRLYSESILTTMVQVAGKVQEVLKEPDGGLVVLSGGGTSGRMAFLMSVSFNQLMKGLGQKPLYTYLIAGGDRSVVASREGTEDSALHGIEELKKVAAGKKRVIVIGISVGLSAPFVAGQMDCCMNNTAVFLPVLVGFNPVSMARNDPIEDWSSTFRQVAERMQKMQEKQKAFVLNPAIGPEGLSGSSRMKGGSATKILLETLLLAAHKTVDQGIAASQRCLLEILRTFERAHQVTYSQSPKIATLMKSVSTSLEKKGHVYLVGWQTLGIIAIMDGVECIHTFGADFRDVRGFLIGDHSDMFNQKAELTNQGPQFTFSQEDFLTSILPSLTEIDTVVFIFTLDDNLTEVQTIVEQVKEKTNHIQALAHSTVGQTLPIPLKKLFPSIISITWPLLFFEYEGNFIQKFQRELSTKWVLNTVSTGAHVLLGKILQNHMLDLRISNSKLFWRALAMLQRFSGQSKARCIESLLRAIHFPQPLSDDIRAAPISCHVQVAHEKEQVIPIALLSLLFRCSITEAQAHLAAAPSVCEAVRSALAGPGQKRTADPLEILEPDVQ

NC(C(=O)O)c1cc(=O)[nH]o1 (stereo not given)
inactive: outcome [1] | Potency [2] | outcome [3] | outcome [4] | max response [5] 7.64% | Potency [6] | outcome [7]

N=C(N)c1ccc(CS(=O)(=O)F)cc1
inactive: outcome [1] | Potency [2] | outcome [3] | outcome [4] | max response [5] 2.02% | Potency [6] | outcome [7]

Oc1ccc2c3c1O[C@H]1c4oc5ccccc5c4C[C@@]4(O)C(C2)N(CC2CC2)CCC314 (stereo not given in full)
inactive: outcome [1] | Potency [2] | outcome [3] | outcome [4] | Potency [6] | outcome [7]

CCN(CC)c1ncnc2c1ncn2[C@@H]1O[C@H](COP(=O)(O)OP(=O)(O)C(Br)(Br)P(=O)(O)O)[C@@H](O)[C@H]1O
inactive: Potency [6]

CN1CCC(c2c[nH]c3ccc(O)cc23)CC1
inactive: outcome [1] | Potency [2] | outcome [3] | outcome [4] | max response [5] 11.9% | Potency [6] | outcome [7]

CCCn1c(=O)c2[nH]c(C3CCCC3)nc2n(CCCOC(=O)c2ccc(S(=O)(=O)F)cc2)c1=O
inactive: outcome [1] | Potency [2] | outcome [3] | outcome [4] | Potency [6] | outcome [7]

COc1ccc2[nH]c3c(c2c1)CCNC3
inactive: outcome [1] | Potency [2] | outcome [3] | outcome [4] | Potency [6] | outcome [7]

CN1CCc2cccc(Cl)c2CC1
inactive: outcome [1] | Potency [2] | outcome [3] | outcome [4] | Potency [6] | outcome [7]

C[N+]1(C)CCC(OC(=O)C(c2ccccc2)c2ccccc2)CC1
inactive: Potency [6]

O=c1ccc2[nH]cc(C3=CCNCC3)c2[nH]1
inactive: Potency [6]

CCNC(=O)[C@H]1O[C@@H](n2cnc3c(N)ncnc32)[C@H](O)C1O (stereo not given in full)
inactive: Potency [6]

O=[N+]([O-])c1ccc2nc(N3CCNCC3)ccc2c1
inactive: outcome [1] | Potency [2] | outcome [3] | outcome [4] | Potency [6] | outcome [7]
